# Assay results from PubChem BioAssay (NCATS).
# Records with an inconclusive call do not appear. Entries that show only a call come without a potency. Activity calls are given as the source filed them. Unless noted, calls follow the shape of the dose curve; as a rule, active = well fitted curve in the direction sought with a large enough effect; inconclusive = small, poorly fitted or top-dose-only effect, or another doubt; inactive = no such curve, though single readings can be large; an effect the other way counts as inactive or inconclusive. Peptide text beside a SMILES is read from it.
# Assays:
# [1] = target: ATP-dependent 6-phosphofructokinase (Trypanosoma brucei brucei) (UniProt O15648); test: qHTS Assay to Find Inhibitors of T. brucei phosphofructokinase: hit validation (AID 492961); also: potency is read from the fitted curve at half-maximal effect
# Method in brief: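 Percent activity derived from corrected luminescence, normalized between 0x and 1x enzyme controls, then fitted to concentration-response curves. Conditions: 1.25 nM PFK, 0.1 mM ATP, 0.5 mM F6P, 45 min RT.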
# [2] = Validation screen for small molecules that induce DNA re-replication in MCF 10A normal breast cells (AID 463097); also: nearly all actives have a fitted effect of over 60% in size
# Method in brief: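 MCF 10A cells exposed to compound 48 hr at 37 C, 5% CO2, then Hoechst-stained 40 min. Laser-scanning imaging of nuclear DNA content (405 nm ex, 500-530 nm em); re-replication scored as rise in nuclei with elevated fluorescence intensity.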
# [3] = target: M-phase phosphoprotein 8 (Homo sapiens) (UniProt Q99549); test: qHTS Validation Assay for Inhibitors for MPP8 Chromodomain Interactions with Methylated Histone Tails (AID 488949); also: top concentration of the series differs between compounds; nearly all actives have a fitted effect of over 55% in size
# Method in brief: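 MPP8 (50 nM) was pre-bound to 50 nM biotinylated H3(1-18)K9me3 peptide in PBS pH 7.4 with 0.01% Tween-20. Compounds were then added for 30 min at room temperature, and complex disruption was read by AlphaScreen with streptavidin donor and nickel-chelate acceptor beads.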
# [4] = target: Transient receptor potential cation channel subfamily V member 1 (Homo sapiens) (UniProt Q8NER1); test: HTS Assay for Compounds that Act as Enhancers of the Vanilloid Receptor 1 (AID 488979)
# Method in brief: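 TRPV1-expressing cells loaded with Fluo-8 calcium dye; compounds added and calcium influx read kinetically for 3 min (agonist phase), then capsaicin at EC20 added and read 2 min more for enhancement. Fluorescence ex 480/em 520 nm.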
# [5] = target: Thyrotropin receptor (Homo sapiens) (UniProt P16473); test: qHTS Assay for Antagonists of the Thyroid Stimulating Hormone Receptor (AID 488980)
# Method in brief: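 TSHR-transfected HEK293 cells (2000/well) in HEPES-buffered HBSS with 70 uM RO 20-1724 were stimulated with 4 nM TSH (EC80, final) in the presence of compound. cAMP was measured by HTRF competition after lysis and 30 min at RT.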
# [6] = target: Tyrosyl-DNA phosphodiesterase 1 (Homo sapiens) (UniProt Q9NUW8); test: Confirmation Assay for Inhibitors of Tyrosyl-DNA Phosphodiesterase (TDP1) (AID 489007); conditions: recombinant human TDP1 enzymatic activity, dose-response; also: potency is read from the fitted curve at half-maximal effect; nearly all actives have a fitted effect of over 40% in size
# Method in brief: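 Recombinant human Tdp1 (1 nM final), expressed in E. coli, preincubated 15 min with compound. Then 15 nM 5'-biotin/3'-phosphotyrosine-FITC DNA substrate added for 5 min at room temperature. AlphaScreen beads (10 ug/ml) added for 10 min; cleavage gives signal loss.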
# [7] = Cytometry Cell-Based qHTS for Inhibitors of the mTORC1 Signaling Pathway in MEF cells (AID 2668);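 also: Tsc2-/- p53-/- mouse embryonic fibroblasts stably re-expressing wild-type Tsc2; percent cells positive for phospho-rpS6 Ser235/236 relative to propidium iodide stain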
# Method in brief: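 MEFs (Tsc2-/-, p53-/- stably expressing WT Tsc2) treated 24 h at 37 degree Celsius, fixed, stained with Alexa-488 anti-phospho-rpS6 Ser235/236 and propidium iodide; Acumen laser scanning. Reported as % positive cells, phospho-S6 normalized to PI.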
# [8] = target: Ubiquitin carboxyl-terminal hydrolase 2 (Homo sapiens) (UniProt O75604); test: qHTS Validation Assay for Inhibitors of Ubiquitin-specific Protease USP2a Using CHOP2 as the Reporter (AID 463106)
# Method in brief: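 USP2 core (10nM final) was preincubated with compound for 30min at RT in 20mM Tris-HCl pH 8.0, 2mM CaCl2, 2mM beta-mercaptoethanol, 0.05% CHAPS. Ub-CHOP2 and reporter substrate (25nM each) were added, and fluorescence (Ex 485/Em 531nm) was read after 60min.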
# [9] = target: DNA polymerase III PolC-type (Bacillus subtilis (strain 168)) (UniProt P13267); test: qHTS Validation Assay for the Inhibitors of DNA Replication in Gram-Positive Bacteria (AID 485295);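 also: PicoGreen fluorescence of double-stranded DNA made on primed circular M13 template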
# Method in brief: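 Reconstituted B. subtilis Pol III holoenzyme (PolC, beta clamp, SSB, primase) preincubated with compound, then M13Gori single-stranded circular template with dNTPs/NTPs added; room temperature reaction. Stopped with EDTA/PicoGreen; dsDNA fluorescence read, EDTA as full-inhibition control.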
# [10] = target: Tumor susceptibility gene 101 protein (Homo sapiens) (UniProt Q99816); test: qHTS Validation Assay for Iinhibitors of HIV-1 Budding by Blocking the Interaction of PTAP/TSG101 (AID 485342; calls by dose curve)
# Method in brief: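 Tsg101 binding domain (10 uM) with FITC-labeled PTAP peptide (50 nM) in HEPES pH 7.5 buffer, 20 min at r.t. with compounds. Binding measured by fluorescence polarization.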
# [11] = target: Beta-2 adrenergic receptor (Homo sapiens) (UniProt P07550); test: qHTS validation assay of beta-arrestin-biased ligands of beta2-adrenergic receptor (AID 485366)
# Method in brief: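 Values derive from curve-fitted %Activity of a luminescent beta-arrestin recruitment reporter; compounds tested up to 46 microM on Tango cells for 18 hr at 37 degrees C, 5% CO2.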
# [12] = target: ATP-dependent 6-phosphofructokinase (Trypanosoma brucei brucei) (UniProt O15648); test: qHTS Validation Assay to Find Inhibitors of T. brucei phosphofructokinase (AID 485368); conditions: T. brucei PFK enzyme assay, qHTS 7-point titration; at 57.5 µM (top of the series)
# Method in brief: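 Enzyme reaction in triethanolamine buffer pH 8.0 with 5 mM MgCl2, 0.01% Tween20 and 0.1% BSA; PFK 1.25 nM, F6P 0.5 mM, ATP 0.1 mM, 45 min RT. ADP quantified by ADP-Glo.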
# [13] = target: Thioredoxin reductase 1, cytoplasmic (Rattus norvegicus) (UniProt O89049); test: qHTS Assay for Substrates of Mammalian Selenoprotein Thioredoxin Reductase 1 (TrxR1) (AID 488772);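 also: NADPH fluorescence in the first read after selenite addition and not the 8 min delta; a drop in NADPH fluorescence below the no-compound background marks a TrxR1 substrate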
# Method in brief: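 Quantitative HTS in Tris-HCl buffer at pH 7.5 with EDTA and Tween-20, using rat TrxR1, 400 uM NADPH and 400 uM selenite (final). A fall in initial NADPH fluorescence relative to background marked substrate behaviour.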
# [14] = target: Thioredoxin reductase 1, cytoplasmic (Rattus norvegicus) (UniProt O89049); test: qHTS Assay for Inhibitors of Mammalian Selenoprotein Thioredoxin Reductase 1 (TrxR1) (AID 488773);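 also: drop in NADPH fluorescence over an 8 min run after selenite addition; nearly all actives have a fitted effect of over 40% in size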
# Method in brief: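 Steps: enzyme (90 nM) plus NADPH (400 uM final), 5 min at ~22 deg C; compound added, 15 min; selenite (400 uM final) added; fluorescence followed for 8 min. Concentration-response curves derived from the normalized delta values.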
# [15] = target: Flap endonuclease 1 (Homo sapiens) (UniProt P39748); test: qHTS Validation Assay for the Inhibitors of Human Flap endonuclease 1 (FEN1) (AID 488816)
# Method in brief: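 FEN1, dispensed as a 10 nM reagent, was preincubated with pin-transferred compounds for 15 min at room temperature before substrate was added (50 nM final). Plates were read at 0 and 15 min, and a four-parameter Hill equation was fitted to the concentration-response data.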
# [16] = target: Methanococcus maripaludis chaperonin (MmCpn) (UniProt Q6LX38); test: High-Throughput Screening for Modulators of Cytosolic Chaperonin Activity: MmCpn Primary Screen (AID 488978);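 also: 50 nM MmCpn enzyme hydrolysing 30 µM ATP at 37 °C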
# Method in brief: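 MmCpn at 50 nM final was preincubated 5 min at RT with compound. ATP was then added at 30 uM final for 10 min at 37 C. ADP formed was detected by Transcreener HTRF (665/590 nm).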
# [17] = target: D(1A) dopamine receptor (Homo sapiens) (UniProt P21728); test: HTS Assay for Allosteric Agonists of the Human D1 Dopamine Receptor: Primary Screen for Agonists (AID 488981)
# Method in brief: (§1)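 Tetracycline-induced HEK293 T-REx cells force-coupled to calcium signalling were incubated overnight at 30 C and dye-loaded at room temperature. Calcium flux over 180 s after compound addition flagged agonists; a further 180 s read after EC20 dopamine flagged potentiators.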
# [18] = target: D(1A) dopamine receptor (Homo sapiens) (UniProt P21728); test: HTS Assay for Allosteric Agonists of the Human D1 Dopamine Receptor: Primary Screen for Potentiators (AID 488982)
# Method in brief: as §1
# [19] = target: D(1A) dopamine receptor (Homo sapiens) (UniProt P21728); test: HTS Assay for Allosteric Agonists of the Human D1 Dopamine Receptor: Primary Screen for Antagonists (AID 488983);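 also: calcium flux response to an EC80 dopamine challenge measured with no-wash dye; nearly all actives have a fitted effect of over 65% in size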
# Method in brief: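 Tetracycline-induced HEK293 T-REx D1 line, force-coupled to calcium flux, read with no-wash calcium dye. Compound added after 10 s baseline, read 180 s for agonism, then EC80 dopamine added and read a further 180 s.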
# [20] = Validation screen for small molecules that induce genotoxicity in human embryonic kidney (HEK293T) cells expressing luciferase-tagged ELG1 (AID 493106)
# Method in brief: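 HEK293T cells expressing luciferase-tagged ELG1, 2,000 cells/well, exposed to compound 16 hr at 37 °C, 5% CO2. Luciferase read after ONE-Glo, 30 min at room temperature; increased signal indicates genetic stress.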
# Sequence of ATP-dependent 6-phosphofructokinase (Trypanosoma brucei brucei) (O15648 whole entry, looked up): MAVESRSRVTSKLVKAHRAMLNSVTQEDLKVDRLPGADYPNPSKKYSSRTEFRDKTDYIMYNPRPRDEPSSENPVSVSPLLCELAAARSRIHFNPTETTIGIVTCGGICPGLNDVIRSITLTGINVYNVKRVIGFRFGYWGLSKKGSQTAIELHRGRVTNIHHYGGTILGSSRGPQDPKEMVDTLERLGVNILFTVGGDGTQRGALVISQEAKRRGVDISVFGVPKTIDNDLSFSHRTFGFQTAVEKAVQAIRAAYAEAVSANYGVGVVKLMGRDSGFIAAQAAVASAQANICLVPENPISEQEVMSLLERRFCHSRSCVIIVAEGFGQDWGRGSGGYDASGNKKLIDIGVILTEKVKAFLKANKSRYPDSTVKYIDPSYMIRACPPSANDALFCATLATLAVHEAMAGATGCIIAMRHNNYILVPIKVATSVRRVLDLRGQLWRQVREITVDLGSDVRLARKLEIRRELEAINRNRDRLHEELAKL
# Sequence of M-phase phosphoprotein 8 (Homo sapiens) (Q99549 whole entry, looked up): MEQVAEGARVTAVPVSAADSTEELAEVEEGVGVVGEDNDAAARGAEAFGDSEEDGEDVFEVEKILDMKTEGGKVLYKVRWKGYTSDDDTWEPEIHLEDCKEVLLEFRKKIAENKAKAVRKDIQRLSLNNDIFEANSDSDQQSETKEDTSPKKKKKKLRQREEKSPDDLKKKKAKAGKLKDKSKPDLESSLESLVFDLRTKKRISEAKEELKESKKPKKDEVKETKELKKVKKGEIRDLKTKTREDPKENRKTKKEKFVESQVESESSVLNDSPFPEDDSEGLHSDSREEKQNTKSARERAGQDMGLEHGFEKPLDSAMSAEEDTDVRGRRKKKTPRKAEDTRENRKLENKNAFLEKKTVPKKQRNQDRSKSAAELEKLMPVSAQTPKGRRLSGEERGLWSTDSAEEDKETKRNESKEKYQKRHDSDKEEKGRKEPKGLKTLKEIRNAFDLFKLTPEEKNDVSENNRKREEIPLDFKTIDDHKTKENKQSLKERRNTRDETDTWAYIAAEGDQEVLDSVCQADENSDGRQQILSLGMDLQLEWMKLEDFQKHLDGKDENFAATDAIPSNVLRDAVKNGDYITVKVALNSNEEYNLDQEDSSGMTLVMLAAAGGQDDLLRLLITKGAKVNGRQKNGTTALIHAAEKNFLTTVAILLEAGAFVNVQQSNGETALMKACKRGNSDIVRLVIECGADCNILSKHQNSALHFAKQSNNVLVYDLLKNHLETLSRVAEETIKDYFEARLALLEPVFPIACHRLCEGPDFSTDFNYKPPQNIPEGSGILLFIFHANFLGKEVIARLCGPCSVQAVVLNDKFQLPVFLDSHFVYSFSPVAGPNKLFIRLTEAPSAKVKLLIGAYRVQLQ
# Sequence of D(1A) dopamine receptor (Homo sapiens) (P21728 whole entry, looked up): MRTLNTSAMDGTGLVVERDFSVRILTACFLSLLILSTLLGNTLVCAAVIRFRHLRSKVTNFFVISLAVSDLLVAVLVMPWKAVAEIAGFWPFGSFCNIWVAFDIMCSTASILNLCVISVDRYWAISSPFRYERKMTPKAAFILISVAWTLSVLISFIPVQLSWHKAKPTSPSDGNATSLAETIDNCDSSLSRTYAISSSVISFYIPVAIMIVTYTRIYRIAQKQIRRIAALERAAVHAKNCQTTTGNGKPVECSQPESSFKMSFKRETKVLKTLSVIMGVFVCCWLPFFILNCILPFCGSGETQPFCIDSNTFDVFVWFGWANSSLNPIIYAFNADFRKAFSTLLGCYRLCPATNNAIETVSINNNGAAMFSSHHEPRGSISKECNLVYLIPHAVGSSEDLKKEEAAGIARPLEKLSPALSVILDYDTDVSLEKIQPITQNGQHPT
# Sequence of Thioredoxin reductase 1, cytoplasmic (Rattus norvegicus) (O89049 whole entry, looked up): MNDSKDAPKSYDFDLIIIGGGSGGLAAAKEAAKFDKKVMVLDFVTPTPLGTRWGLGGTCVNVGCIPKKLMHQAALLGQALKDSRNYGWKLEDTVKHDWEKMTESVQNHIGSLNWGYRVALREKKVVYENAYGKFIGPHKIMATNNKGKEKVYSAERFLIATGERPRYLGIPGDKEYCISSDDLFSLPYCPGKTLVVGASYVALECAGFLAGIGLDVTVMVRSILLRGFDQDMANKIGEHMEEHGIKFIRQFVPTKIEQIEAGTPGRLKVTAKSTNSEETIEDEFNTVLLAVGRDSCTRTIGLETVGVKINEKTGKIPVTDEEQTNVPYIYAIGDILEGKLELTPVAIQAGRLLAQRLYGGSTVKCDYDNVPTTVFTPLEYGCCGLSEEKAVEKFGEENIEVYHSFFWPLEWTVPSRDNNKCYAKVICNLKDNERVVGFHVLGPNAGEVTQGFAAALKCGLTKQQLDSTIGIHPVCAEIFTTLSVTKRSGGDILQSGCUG
# Sequence of Tyrosyl-DNA phosphodiesterase 1 (Homo sapiens) (Q9NUW8 whole entry, looked up): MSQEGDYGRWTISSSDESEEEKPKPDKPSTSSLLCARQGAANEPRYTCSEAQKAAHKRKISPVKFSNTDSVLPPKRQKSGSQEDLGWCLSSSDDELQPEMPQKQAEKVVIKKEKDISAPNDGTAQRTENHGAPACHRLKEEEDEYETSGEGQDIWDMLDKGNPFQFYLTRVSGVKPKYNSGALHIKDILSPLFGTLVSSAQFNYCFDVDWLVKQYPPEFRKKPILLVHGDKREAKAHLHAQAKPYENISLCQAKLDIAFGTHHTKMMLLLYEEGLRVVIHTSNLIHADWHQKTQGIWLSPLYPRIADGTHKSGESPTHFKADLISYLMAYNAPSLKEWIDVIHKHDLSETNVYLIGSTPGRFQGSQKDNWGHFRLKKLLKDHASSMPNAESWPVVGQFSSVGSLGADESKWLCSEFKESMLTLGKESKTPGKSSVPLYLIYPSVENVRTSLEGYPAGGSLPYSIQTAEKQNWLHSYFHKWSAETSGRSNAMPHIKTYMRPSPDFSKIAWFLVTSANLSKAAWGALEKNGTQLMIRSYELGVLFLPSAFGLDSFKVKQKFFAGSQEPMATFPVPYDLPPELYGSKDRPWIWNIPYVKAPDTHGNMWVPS
# Sequence of Transient receptor potential cation channel subfamily V member 1 (Homo sapiens) (Q8NER1 whole entry, looked up): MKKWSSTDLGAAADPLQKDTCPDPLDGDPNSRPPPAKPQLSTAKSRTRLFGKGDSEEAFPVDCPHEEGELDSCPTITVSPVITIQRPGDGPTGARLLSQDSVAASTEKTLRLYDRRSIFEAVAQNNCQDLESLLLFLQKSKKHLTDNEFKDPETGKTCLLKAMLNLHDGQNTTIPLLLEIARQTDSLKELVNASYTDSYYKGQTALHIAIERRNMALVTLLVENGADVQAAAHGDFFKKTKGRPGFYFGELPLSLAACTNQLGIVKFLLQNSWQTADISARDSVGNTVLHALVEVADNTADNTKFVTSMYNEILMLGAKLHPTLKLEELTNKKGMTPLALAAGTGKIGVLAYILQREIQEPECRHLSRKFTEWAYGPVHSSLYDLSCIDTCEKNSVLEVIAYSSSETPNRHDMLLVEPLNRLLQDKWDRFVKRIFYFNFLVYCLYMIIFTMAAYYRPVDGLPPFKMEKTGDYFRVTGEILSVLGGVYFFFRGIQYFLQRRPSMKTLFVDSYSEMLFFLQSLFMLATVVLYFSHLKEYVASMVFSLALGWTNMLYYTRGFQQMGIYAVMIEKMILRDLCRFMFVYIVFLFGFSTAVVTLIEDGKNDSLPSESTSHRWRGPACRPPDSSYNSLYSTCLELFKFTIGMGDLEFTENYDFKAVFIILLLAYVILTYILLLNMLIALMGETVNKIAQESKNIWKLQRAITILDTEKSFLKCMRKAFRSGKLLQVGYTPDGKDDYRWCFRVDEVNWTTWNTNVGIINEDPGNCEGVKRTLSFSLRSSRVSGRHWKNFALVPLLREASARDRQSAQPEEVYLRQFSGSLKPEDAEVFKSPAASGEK
# Sequence of Thyrotropin receptor (Homo sapiens) (P16473 whole entry, looked up): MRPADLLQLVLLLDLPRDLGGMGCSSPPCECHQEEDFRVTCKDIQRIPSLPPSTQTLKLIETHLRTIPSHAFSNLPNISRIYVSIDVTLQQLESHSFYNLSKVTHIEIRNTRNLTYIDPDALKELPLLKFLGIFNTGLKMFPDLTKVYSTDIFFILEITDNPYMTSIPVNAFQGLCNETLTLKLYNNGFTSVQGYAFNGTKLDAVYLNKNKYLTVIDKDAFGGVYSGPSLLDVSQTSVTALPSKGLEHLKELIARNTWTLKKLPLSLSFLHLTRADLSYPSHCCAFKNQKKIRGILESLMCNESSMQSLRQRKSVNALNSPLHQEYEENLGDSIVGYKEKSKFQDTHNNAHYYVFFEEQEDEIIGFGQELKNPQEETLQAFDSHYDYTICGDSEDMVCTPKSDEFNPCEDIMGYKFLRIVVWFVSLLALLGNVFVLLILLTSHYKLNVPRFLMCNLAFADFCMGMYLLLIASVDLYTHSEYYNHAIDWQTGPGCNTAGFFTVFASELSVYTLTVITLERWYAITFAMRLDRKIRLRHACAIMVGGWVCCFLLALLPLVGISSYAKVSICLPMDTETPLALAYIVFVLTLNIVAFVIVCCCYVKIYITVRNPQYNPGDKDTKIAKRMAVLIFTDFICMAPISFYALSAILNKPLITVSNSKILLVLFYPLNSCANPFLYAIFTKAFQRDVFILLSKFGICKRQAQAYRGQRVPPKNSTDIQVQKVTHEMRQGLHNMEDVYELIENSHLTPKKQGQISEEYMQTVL
# Sequence of Flap endonuclease 1 (Homo sapiens) (P39748 whole entry, looked up): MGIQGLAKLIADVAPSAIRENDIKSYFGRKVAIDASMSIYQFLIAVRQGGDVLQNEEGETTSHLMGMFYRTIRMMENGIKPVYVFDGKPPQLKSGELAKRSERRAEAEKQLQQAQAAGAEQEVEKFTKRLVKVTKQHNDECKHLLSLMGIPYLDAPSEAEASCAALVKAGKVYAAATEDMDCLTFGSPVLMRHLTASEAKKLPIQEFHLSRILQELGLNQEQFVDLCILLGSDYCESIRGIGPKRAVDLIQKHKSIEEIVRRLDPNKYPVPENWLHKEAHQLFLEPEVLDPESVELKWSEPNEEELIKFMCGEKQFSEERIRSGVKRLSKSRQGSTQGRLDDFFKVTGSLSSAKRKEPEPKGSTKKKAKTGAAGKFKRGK
structure (smiles),measurement,setting,value
CCN(CC)CCOc1ccc(-c2nc3cc(Cl)ccc3s2)cc1,Potency,[1],inactive
CCOc1ccc(N=Nc2ccc(N)cc2N)cc1,Potency,[1],inactive
O=C(COc1ccc(Cl)cc1)OCCNC12CC3CC(CC(C3)C1)C2,Potency,[1],inactive
CC(C)=O,Potency,[1],inactive
CC[C@@]1(O)C(=O)OCc2c1cc1n(c2=O)Cc2cc3c([N+](=O)[O-])cccc3nc2-1,Potency,[1],inactive
CCCCC(=O)O[C@]1(C(=O)CO)[C@H](C)C[C@H]2[C@@H]3CCC4=CC(=O)C=C[C@]4(C)[C@@]3(F)[C@@H](O)C[C@@]21C,Potency,[1],inactive
CCCCC/C=C\C/C=C\CCCCCCCC(=O)O,Potency,[1],inactive
C[C@@H]1CCC2[C@@H](C)[C@@H](O)O[C@@H]3O[C@@]4(C)CC[C@@H]1[C@@]23OO4 (stereo partly specified),Potency,[1],inactive
COC(=O)[C@H]1[C@H]2C[C@@H]3c4[nH]c5ccccc5c4CCN3C[C@H]2C[C@@H](OC(=O)c2cc(OC)c(OC)c(OC)c2)[C@@H]1OC,Potency,[1],inactive
C[C@]12O[C@H](C[C@]1(O)CO)n1c3ccccc3c3c4c(c5c6ccccc6n2c5c31)CNC4=O,Potency,[1],inactive
Cc1ccccc1,Potency,[1],inactive
COC(C(=O)C(O)C(C)O)C1Cc2cc3cc(OC4CC(OC5CC(O)C(O)C(C)O5)C(O)C(C)O4)c(C)c(O)c3c(O)c2C(=O)C1OC1CC(OC2CC(OC3CC(C)(O)C(O)C(C)O3)C(O)C(C)O2)C(O)C(C)O1 (stereo unspecified),Potency,[1],inactive
CCCCCCCC/C=C\CCCCCCCC(=O)O,Potency,[1],inactive
CC[N+](C)(C)Cc1ccccc1Br,outcome,[2],inactive
same,outcome,[3],inactive
same,outcome,[4],inactive
same,outcome,[5],inactive
same,Potency,[1],inactive
COc1cc(-c2ccc(-[n+]3nc(-c4ccccc4)nn3-c3ccc([N+](=O)[O-])cc3)c(OC)c2)ccc1-[n+]1nc(-c2ccccc2)nn1-c1ccc([N+](=O)[O-])cc1,Potency,[1],inactive
COC(=O)C1=C(C#N)NC(C)=C(C(=O)OC(C)C)C1c1cccc([N+](=O)[O-])c1 (stereo unspecified),Potency,[1],inactive
O=C(O)c1cc(O)c2c(c1)[O][Bi][O]2,Potency,[6],15.8 µM (active)
same,Potency,[1],inactive
O=C(O)CCC(=O)C(=O)O,Potency,[1],inactive
Cc1c(C)c2c(c(C)c1O)CC[C@@](C)(CCC[C@H](C)CCC[C@H](C)CCCC(C)C)O2,Potency,[1],inactive
CCC(=O)NCCC1CCc2ccc3c(c21)CCO3 (stereo unspecified),Potency,[1],inactive
O=S(=O)(O)O,Potency,[1],inactive
CC(=O)N[C@@H](CC(=O)O)C(=O)N[C@@H](CCC(=O)O)C(=O)O (Ac-Asp-Glu-OH),Potency,[6],25.1 µM (active)
CCOC(=O)C1=C(C)NC(C)=C(C(=O)OCC)C1c1ccccc1C=CC(=O)OC(C)(C)C,Potency,[1],inactive
CC(C)N=c1cc2n(-c3ccc(Cl)cc3)c3ccccc3nc-2cc1Nc1ccc(Cl)cc1,Potency,[1],inactive
CC1=CCC(C(C)(C)O)CC1 (stereo unspecified),Potency,[1],inactive
CN1Cc2c(N)cccc2C(c2ccccc2)C1 (stereo unspecified),outcome,[7],inactive
same,outcome,[2],inactive
same,outcome,[8],inactive
same,outcome,[9],inactive
same,outcome,[10],inactive
same,outcome,[11],inactive
same,outcome,[12],inactive
same,outcome,[13],inactive
same,outcome,[14],inactive
same,outcome,[15],inactive
same,outcome,[3],inactive
same,outcome,[16],inactive
same,outcome,[4],inactive
same,outcome,[5],inactive
same,outcome,[17],inactive
same,outcome,[18],inactive
same,outcome,[19],inactive
same,Potency,[1],inactive
same,outcome,[20],inactive
CCN(CC)Cc1cc(Nc2ccnc3cc(Cl)ccc23)ccc1O,Potency,[1],inactive
Clc1cc(Cl)c(OCC#CI)cc1Cl,Potency,[1],12.6 µM (active)
CN(C)CCCN1c2ccccc2C(C)(C)c2ccccc21,Potency,[1],inactive
CC(C)(C)NC(=O)[C@@H]1C[C@@H]2CCCC[C@@H]2CN1C[C@@H](O)[C@H](Cc1ccccc1)NC(=O)[C@H](CC(N)=O)NC(=O)c1ccc2ccccc2n1,Potency,[1],inactive
Cc1ccccc1OCC(O)CNCCOc1ccc(C(N)=O)cc1 (stereo unspecified),Potency,[1],inactive
Nc1c(N=Nc2ccc(-c3ccc(N=Nc4cc(S(=O)(=O)O)c5ccccc5c4N)cc3)cc2)cc(S(=O)(=O)O)c2ccccc12,Potency,[1],inactive
CC1(C)S[C@@H]2[C@H](NC(=O)[C@@H](NC(=O)N3CCNC3=O)c3ccccc3)C(=O)N2[C@H]1C(=O)O,Potency,[1],inactive
